This passage reports growth inhibition results from PubChem BioAssay (NCI).

Compounds without any hit were thinned out: in the full panel of roughly 79,000, 15% have a hit. A number with no mark means an inactive call. Calls of active or inactive are those of the source. No stated cut-off is given here; in the data, active means growth inhibition above about 70%; inactive means the rest.

A short description of experiment [1]: NCI Yeast Anticancer Drug Screen. Data for the rad50 strain (AID 155).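 Further: 0% = growth of vehicle-only cultures of the same strain.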 Conditions: S. cerevisiae rad50 strain growth inhibition, hits give high values. An outline of the steps:
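Vehicle-treated cultures provide the reference for the growth inhibition reported for compound-exposed, repair-deficient yeast.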

Experiment [2] is described as follows: NCI Yeast Anticancer Drug Screen. Data for the mec2-1 strain (AID 157). Conditions: S. cerevisiae mec2-1 strain, hits give high values. An outline of the steps:
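Strain: mec2-1 (DNA repair/cell cycle alteration). Compound exposure, then growth measured; inhibition expressed relative to vehicle.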

Experiment [3] can be described thus: NCI Yeast Anticancer Drug Screen. Data for the sgs1 mgt1 strain (AID 161).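 Further: 0% = growth of cultures given vehicle only.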 The note with it: S. cerevisiae sgs1 mgt1 strain, hits give high values. In a few lines: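 Inhibition of yeast growth, normalised to vehicle-treated controls, is reported for a strain bearing genetic alterations in DNA damage repair.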
Experiment [4] can be described thus: NCI Yeast Anticancer Drug Screen. Data for the cln2 rad14 strain (AID 165).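 Further: 0% = growth equal to vehicle treated cultures.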 Conditions: S. cerevisiae cln2 rad14 strain, hits give high values. In a few lines: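 Compounds are applied to the cln2 rad14 yeast strain, and growth is then compared with that of vehicle-treated cultures to give inhibition.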
A short description of experiment [5]: NCI Yeast Anticancer Drug Screen. Data for the bub3 strain (AID 167). The note with it: S. cerevisiae bub3 mutant strain, hits give high values. In a few lines: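 Mutant yeast screening strain plus compound; vehicle-treated cultures serve as the 0% inhibition reference.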
A short description of experiment [6]: NCI Yeast Anticancer Drug Screen. Data for the mlh1 rad18 strain (AID 175). Conditions: S. cerevisiae mlh1 rad18 strain growth inhibition, hits give high values. An outline of the steps:
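Read-out is yeast growth inhibition, calculated against vehicle-only controls. The compound was applied to a strain engineered with DNA damage repair alterations.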

Setting [7] is: at 5.0 µM (retest, dose inferred, filed as 0.5).
Where [8] appears, read: at 50.0 µM (retest, dose inferred, filed as 5.0).

In the case of `COc1c2c(cc3c1c(=O)c1ccccc1n3C)OCO2`, the growth inhibition in experiment [1] (setting [7]) was -12%; in experiment [1] (setting [8]) it was 26%; in experiment [1] (at 50.0 µM), 61.5%; in experiment [2] (setting [7]) it was -4%; in experiment [2] (setting [8]), 1%; in experiment [2] (at 50.0 µM), 33.9%. The growth inhibition was -5% in experiment [3] (setting [7]); 14% in experiment [3] (setting [8]); 40.5% in experiment [3] (at 50.0 µM); 18% in experiment [4] (setting [7]); 5% in experiment [4] (setting [8]); -45.8% in experiment [4] (at 50.0 µM). Moreover, the growth inhibition in experiment [5] (setting [7]) is 2%; in experiment [5] (setting [8]), 0%; in experiment [5] (at 50.0 µM), 25.4%; in experiment [6] (setting [7]), -29%; in experiment [6] (setting [8]), 22%; in experiment [6] (at 50.0 µM) it was 62.8%.
For `O=[N+]([O-])c1ccc(SC(=S)N2CCCCC2)c([N+](=O)[O-])c1`, the growth inhibition in experiment [1] (setting [7]) is 21%; in experiment [1] (setting [8]), 98% (active); in experiment [1] (at 50.0 µM), 98.4% (active); in experiment [2] (setting [7]), 16%; in experiment [2] (setting [8]) it was 98% (active); in experiment [2] (at 50.0 µM), 99% (active). Besides, the growth inhibition in experiment [3] (setting [7]) is 15%; in experiment [3] (setting [8]), 99% (active); in experiment [3] (at 50.0 µM), 99.2% (active); in experiment [4] (setting [7]), 0%; in experiment [4] (setting [8]) it was 92% (active); in experiment [4] (at 50.0 µM) it was 98.4% (active). In addition, the growth inhibition was 10% in experiment [5] (setting [7]); 98% (active) in experiment [5] (setting [8]); 98.8% (active) in experiment [5] (at 50.0 µM); 21% in experiment [6] (setting [7]); 98% (active) in experiment [6] (setting [8]); 98.9% (active) in experiment [6] (at 50.0 µM).
For `COc1ccccc1/C=C1\NC(=S)N(/C=C2\C(=O)Oc3ccccc3C2=O)C1=O`, the growth inhibition in experiment [1] (setting [7]) was 8%; in experiment [1] (setting [8]), 32%; in experiment [1] (at 50.0 µM) it was 73.2% (active); in experiment [2] (setting [7]), -7%; in experiment [2] (setting [8]), 25%; in experiment [2] (at 50.0 µM), 29.9%. In addition, the growth inhibition in experiment [3] (setting [7]) is -6%; in experiment [3] (setting [8]), 38%; in experiment [3] (at 50.0 µM), 73% (active); in experiment [4] (setting [7]), -9%; in experiment [4] (setting [8]), 47%; in experiment [4] (at 50.0 µM), 64.7%. Moreover, the growth inhibition in experiment [5] (setting [7]) is -27%; in experiment [5] (setting [8]), 37%; in experiment [5] (at 50.0 µM) it was 79.1% (active); in experiment [6] (setting [7]) it was 9%; in experiment [6] (setting [8]), 50%; in experiment [6] (at 50.0 µM), 85.9% (active).
As for `COS(=O)c1cc(Cl)cc(Cl)c1OC(=O)CSSCC(=O)Oc1c(Cl)cc(Cl)cc1S(=O)OC` (stereo not drawn), the growth inhibition in experiment [1] (setting [7]) is 87% (active); in experiment [1] (setting [8]), 99% (active); in experiment [1] (at 50.0 µM) it was 98.8% (active); in experiment [2] (setting [7]), 85% (active); in experiment [2] (setting [8]), 99% (active); in experiment [2] (at 50.0 µM), 99.3% (active). Besides, the growth inhibition in experiment [3] (setting [7]) was 95% (active); in experiment [3] (setting [8]) it was 99% (active); in experiment [3] (at 50.0 µM), 99% (active); in experiment [4] (setting [7]), 60%; in experiment [4] (setting [8]) it was 98% (active); in experiment [4] (at 50.0 µM), 99.3% (active). For the same compound, the growth inhibition in experiment [5] (setting [7]) is 92% (active); in experiment [5] (setting [8]) it was 98% (active); in experiment [5] (at 50.0 µM), 98.9% (active).
`COc1cc(C=Nc2ccc(Cl)cc2)ccc1OC(=O)c1ccccc1`: the growth inhibition is 6% in experiment [1] (setting [7]); -8% in experiment [1] (setting [8]); 18% in experiment [1] (at 50.0 µM); -6% in experiment [2] (setting [7]); -5% in experiment [2] (setting [8]); -37% in experiment [2] (at 50.0 µM). For the same compound, the growth inhibition is -2% in experiment [3] (setting [7]); -1% in experiment [3] (setting [8]); -3.8% in experiment [3] (at 50.0 µM); 26% in experiment [4] (setting [7]); 21% in experiment [4] (setting [8]); 7.55% in experiment [4] (at 50.0 µM). Further, the growth inhibition in experiment [5] (setting [7]) was 27%; in experiment [5] (setting [8]) it was 30%; in experiment [5] (at 50.0 µM), -6.5%; in experiment [6] (setting [7]), 3%; in experiment [6] (setting [8]), -18%; in experiment [6] (at 50.0 µM), 11.1%.
Take `Cc1ccsc1/C=N/Nc1cc(C)c2cccc(C)c2n1`: the growth inhibition in experiment [1] (setting [7]) was 1%; in experiment [1] (setting [8]) it was 47%; in experiment [1] (at 50.0 µM) it was 48.5%; in experiment [2] (setting [7]), -23%; in experiment [2] (setting [8]), 21%; in experiment [2] (at 50.0 µM), 30.3%. Further, the growth inhibition in experiment [3] (setting [7]) was -11%; in experiment [3] (setting [8]), 24%; in experiment [3] (at 50.0 µM), 48.4%; in experiment [4] (setting [7]), 4%; in experiment [4] (setting [8]) it was 38%; in experiment [4] (at 50.0 µM), 33.8%. The growth inhibition in experiment [5] (setting [7]) is -12%; in experiment [5] (setting [8]), 63%; in experiment [5] (at 50.0 µM), 15.4%.
As to `COC(=O)c1nnn(-c2cc(Cl)ccc2Cl)c1C(=O)c1ccc(Cl)c(Cl)c1`, the growth inhibition is 12% in experiment [1] (setting [7]); 98% (active) in experiment [1] (setting [8]); 98.8% (active) in experiment [1] (at 50.0 µM); 4% in experiment [2] (setting [7]); 98% (active) in experiment [2] (setting [8]); 96.8% (active) in experiment [2] (at 50.0 µM). Further, the growth inhibition in experiment [3] (setting [7]) was 14%; in experiment [3] (setting [8]), 98% (active); in experiment [3] (at 50.0 µM) it was 99% (active); in experiment [4] (setting [7]) it was 6%; in experiment [4] (setting [8]), 97% (active); in experiment [4] (at 50.0 µM) it was 95.5% (active). Also, the growth inhibition is 18% in experiment [5] (setting [7]), 99% (active) in experiment [5] (setting [8]) and 95.3% (active) in experiment [5] (at 50.0 µM).
`Nc1ccccc1/C=C/c1c[nH]c2ccccc12`: the growth inhibition was 11% in experiment [1] (setting [7]); 97% (active) in experiment [1] (setting [8]); 91.6% (active) in experiment [1] (at 50.0 µM); 4% in experiment [2] (setting [7]); 98% (active) in experiment [2] (setting [8]); 97.5% (active) in experiment [2] (at 50.0 µM). Moreover, the growth inhibition in experiment [3] (setting [7]) is 5%; in experiment [3] (setting [8]), 98% (active); in experiment [3] (at 50.0 µM), 53.2%; in experiment [4] (setting [7]), -8%; in experiment [4] (setting [8]) it was 98% (active); in experiment [4] (at 50.0 µM) it was 95.6% (active). Further, the growth inhibition in experiment [5] (setting [7]) is 28%; in experiment [5] (setting [8]), 97% (active); in experiment [5] (at 50.0 µM) it was 97.7% (active).
In the case of `C/C(=N\NC(=S)N1CCCC1)c1nc2ncccc2[nH]1`, the growth inhibition was -20% in experiment [1] (setting [7]); 97% (active) in experiment [1] (setting [8]); 85.9% (active) in experiment [1] (at 50.0 µM); -3% in experiment [2] (setting [7]); 94% (active) in experiment [2] (setting [8]); 84.8% (active) in experiment [2] (at 50.0 µM). In addition, the growth inhibition in experiment [3] (setting [7]) is -2%; in experiment [3] (setting [8]), 95% (active); in experiment [3] (at 50.0 µM), 83.2% (active); in experiment [4] (setting [7]) it was -38%; in experiment [4] (setting [8]) it was 97% (active); in experiment [4] (at 50.0 µM), 81.7% (active). The growth inhibition in experiment [5] (setting [7]) was -40%; in experiment [5] (setting [8]) it was 98% (active); in experiment [5] (at 50.0 µM), 87% (active); in experiment [6] (setting [7]), 12%; in experiment [6] (setting [8]) it was 97% (active); in experiment [6] (at 50.0 µM) it was 82% (active).
Regarding `Clc1ccc(C2=CCN3CC=C(c4ccc(Cl)cc4)C23)cc1`, the growth inhibition in experiment [1] (setting [7]) is 24%; in experiment [1] (setting [8]) it was 18%; in experiment [1] (at 50.0 µM), 99.8% (active); in experiment [2] (setting [7]), 1%; in experiment [2] (setting [8]), 42%; in experiment [2] (at 50.0 µM), 99.9% (active). The growth inhibition in experiment [3] (setting [7]) is 32%; in experiment [3] (setting [8]), 46%; in experiment [3] (at 50.0 µM) it was 100% (active); in experiment [4] (setting [7]), 13%; in experiment [4] (setting [8]), 5%; in experiment [4] (at 50.0 µM) it was 99.6% (active). In addition, the growth inhibition in experiment [5] (setting [7]) was 17%; in experiment [5] (setting [8]) it was 41%; in experiment [5] (at 50.0 µM) it was 99.8% (active); in experiment [6] (setting [7]), 18%; in experiment [6] (setting [8]), 39%; in experiment [6] (at 50.0 µM), 99.8% (active).
`COc1ccccc1C(c1cc2c(cc1O)OCO2)N1CCOCC1` (stereo not drawn): the growth inhibition in experiment [1] (setting [7]) is -15%; in experiment [1] (setting [8]), 97% (active); in experiment [1] (at 50.0 µM), 99% (active); in experiment [2] (setting [7]) it was -20%; in experiment [2] (setting [8]), 98% (active); in experiment [2] (at 50.0 µM), 98.6% (active). In addition, the growth inhibition in experiment [3] (setting [7]) was -8%; in experiment [3] (setting [8]), 98% (active); in experiment [3] (at 50.0 µM) it was 85.3% (active); in experiment [4] (setting [7]) it was -12%; in experiment [4] (setting [8]), 51%; in experiment [4] (at 50.0 µM), 77.4% (active). Also, the growth inhibition in experiment [5] (setting [7]) is 15%; in experiment [5] (setting [8]) it was 99% (active); in experiment [5] (at 50.0 µM) it was 31.9%.
